Experimental data from PubChem BioAssay (EPA / NIEHS).
Activity calls are given as the source filed them. The calls were made as follows: active = hit-call score of the fitted dose curve at least 0.9, where 1 is the maximum; inactive = score below 0.9. *1 amine or outer side, *2 acyl side, *3 side chain or, on linkers, in order; H or OH if unused. Where a SMILES comes first, the peptide text is derived from it. Bridges are numbered along the chain shown (N, C = ends). Roman numbers before positions name the chains, in order. [ ]: non-standard residue; d: D form. Actinocin(9to1) = Cc1c2oc3c(C)ccc(C(=O)[*:1])c3nc-2c(C(=O)[*:2])c(N)c1=O; NMeV = CN[C@H](C(=O)O)C(C)C; Sar = CNCC(=O)O

The compounds below were run on Brachyury (BRA) Protein Expression, TBXT (gene 6862) (assay: CCTE_Deisenroth_DEVTOX-GLR_Endo_BRA: CCTE's DevTox GLR-Endo Assay Evaluation of Brachyury (BRA) Protein Expression, Deisenroth Lab (AID 2284417)).
Method: CCTE_Deisenroth_DEVTOX-GLR_Endo assay is a cell-based, multiplex-readout assay that uses RUES2-GLR, a human pluripotent cell line, with measurements taken at 48 hours after chemical dosing in a 384-well microplateCCTE_Deisenroth_DEVTOX-GLR_Endo_BRA is 1 of 4 assay components calculated from the CCTE_Deisenroth_DEVTOX-GLR_Endo assay and it measures the percentage of cells in an mesoderm state. Using a type of inducible fluorescent protein reporter, gain-of-signal activity can be used to understand changes in gene expression with fluorescent microscopy. The percentage of BRA+ cells are determined by calculating the number of BRA+ cells divided by the cell count. To generalize the intended target to other relatable targets, this assay component is annotated to the transcription factor intended target family, where the subfamily is T-box protein.Data from the assay component CCTE_Deisenroth_DEVTOX-GLR_Endo_BRA was analyzed as 1 assay endpoint. The endpoint is the percent BRA+ cell population minus the 0.2% DMSO control in the CCTE_Deisenroth_DEVTOX-GLR_Endo assay. Furthermore, this assay endpoint can be referred to as a secondary readout, because this assay has produced multiple assay endpoints where this one serves as a measure of mesoderm differentiation.
All assay protocols are aligned to the DevTox GLR-Endo assay workflow. Cells are seeded into 384-well microplates for 24 hours prior to initiating differentiation in defined media for a total duration of 48 hours. A total of two chemical exposures are administered in 24-hour intervals during the 48-hour differentiation period. At the assay termination point, cells are fixed and stained with a fluorescent dye demarcating the nucleus. High-content imaging is used to acquire brightfield and fluorescent channel images across 5 fields per well. Cell identification and mean biomarker fluorescence intensities are calculated with image analysis software to determine the total cell counts for viability assessment and the biomarker expression frequency for each lineage-dependent assay. A typical experimental design tests a 10-point concentration series (1 nM - 200 uM) for 28 compounds in single technical replicate. Assay plate controls include non-differentiated pluripotent cells (baseline control), lineage-specific differentiated cells (differentiation control), and DMSO solvent exposed differentiated cells (solvent control). Experiments typically comprise a minimum of four experimental replicates (n=4).

Compound | AC50
CNC(=O)c1cc(Oc2ccc(NC(=O)Nc3ccc(Cl)c(C(F)(F)F)c3)cc2)ccn1 | 4.31 µM (active)
O=c1[nH]c(=O)n([C@H]2C[C@H](O)[C@@H](CO)O2)cc1Br | 32.8 µM (active)
Nc1cccc2c1CN(C1CCC(=O)NC1=O)C2=O (stereo not given) | 0.00503 µM (active)
CC1=C(/C=C/C(C)=C/C=C/C(C)=C\C(=O)O)C(C)(C)CCC1 | 28 µM (active)
O=C(c1ccc(F)cc1)C1CCN(CCn2c(=O)[nH]c3ccccc3c2=O)CC1 | 70 µM (active)
CN1CCN2c3ccccc3Cc3ccccc3C2C1 (stereo not given) | 71.3 µM (active)
Cc1ccc(NC(=O)c2ccc(CN3CCN(C)CC3)cc2)cc1Nc1nccc(-c2cccnc2)n1 | 22.7 µM (active)
COc1cc2c(Nc3ccc(Br)cc3F)ncnc2cc1OCC1CCN(C)CC1 | 6.72 µM (active)
Cc1nc(Nc2ncc(C(=O)Nc3c(C)cccc3Cl)s2)cc(N2CCN(CCO)CC2)n1 | 21.7 µM (active)
CCN(CC)CCNC(=O)c1c(C)[nH]c(/C=C2\C(=O)Nc3ccc(F)cc32)c1C | 0.826 µM (active)
O=C1Cc2cc(CCN3CCN(c4nsc5ccccc45)CC3)c(Cl)cc2N1 | 4.78 µM (active)
CCCCCN=C(N)N/N=C/c1c[nH]c2ccc(OC)cc12 | 143 µM (active)
Cc1nc2sccn2c(=O)c1CCN1CCC(=C(c2ccc(F)cc2)c2ccc(F)cc2)CC1 | 17.7 µM (active)
COc1cc2ncnc(Nc3ccc(F)c(Cl)c3)c2cc1OCCCN1CCOCC1 | 10.8 µM (active)
Cc1c2oc3c(C)ccc(C(=O)N[C@@H]4C(=O)N[C@H](C(C)C)C(=O)N5CCC[C@H]5C(=O)N(C)CC(=O)N(C)[C@@H](C(C)C)C(=O)O[C@@H]4C)c3nc-2c(C(=O)N[C@@H]2C(=O)N[C@H](C(C)C)C(=O)N3CCC[C@H]3C(=O)N(C)CC(=O)N(C)[C@@H](C(C)C)C(=O)O[C@@H]2C)c(N)c1=O (I: T[dV]P[Sar][NMeV] / II: T[dV]P[Sar][NMeV]; ester I:1-I:C, II:1-II:C; linker I:N-II:N via Actinocin(9to1)) | 0.00108 µM (active)
